Screening results: PubChem BioAssay, Broad Institute
Only some compounds are listed: those with a hit (about 1.2% of all), similar ones and a draw of the others.
FadD28 FP inh: inhibitors of FadD28 bisubstrate probe binding, primary screen, biochemical, fluorescence polarization, single point. Mycobacterium tuberculosis FadD28 fatty-acid-AMP ligase. inhibition, % at 12.5 µM. 360,000 tested, 0.22% active; in the data active means inhibition above about 8.5%, passing the limit was not always enough; inconclusive means no clear call, values can overlap the other calls
PrP 5UTR inh: inhibition of PrP 5' UTR reporter expression; cell-based PrP 5' UTR mRNA reporter, plate reader; inhibition, % (concentration not given with the values); 340,000 tested, 0.35% active; in the data active means inhibition above about 52%; further: 0 = median of the neutral control wells
PfHsp40 rescue: rescue of yeast from PfHsp40 toxicity, primary screen, S. cerevisiae, ATP luminescence. S. cerevisiae expressing PfHsp40, growth rescue. 340,000 tested, 0.68% active. growth rescue, % at 12.5 µM; in the data active means growth rescue above about 28%, passing the limit was not always enough; inconclusive means no clear call, values can overlap the other calls;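 further: yeast W303a lacking pdr1 and pdr3 grown in galactose medium; growth measured after three days at 30 °C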
BioA inh: M. tuberculosis BioA enzyme inhibitors, primary screen, biochemical, plate reader, single point, HTS | 7,8-diaminopelargonic acid synthase BioA (Mycobacterium tuberculosis) | purified M. tuberculosis BioA enzyme | inhibition, % at 9.99 µM | 360,000 tested, 0.096% active | AID 602481, 2012; in the data active means inhibition above about 40%; inconclusive means no clear call, values can overlap the other calls
Y pestis TopoI: Yersinia pestis topoisomerase I inhibitors, primary screen, biochemical, cleavage product accumulation, plate reader, single point; activity, % at 10 µM; DNA topoisomerase I (Yersinia pestis CO92); 360,000 tested, 0.064% active; Y. pestis Topo-I cleavage product accumulation; in the data active means activity above about 50%, passing the limit was not always enough; inconclusive means no clear call, values can overlap the other calls
TcdB GH inh: TcdB glycohydrolase inhibitors, primary screen, biochemical, single point, plate reader | TcdB glycohydrolase enzymatic assay | Toxin B (Clostridioides difficile), P18177 | inhibition, % at 9.99 µM | 350,000 tested, 0.24% active; in the data active means inhibition above about 10%
PrP 5UTR single: prion 5' UTR mRNA inhibition, cherry-pick retest | inhibition, % at 2.5 µM | shares compounds with PrP 5UTR inh | AID 504592, 2011 | 1,100 tested, 48% active | cell-based prion protein 5' UTR reporter, plate reader; in the data active means inhibition above about 54%; inconclusive means no clear call, values can overlap the other calls
Starred values were filed as active, the others as inactive; ? = inconclusive; nt = not tested or not shown.

SMILES	FadD28 FP inh	PrP 5UTR inh	PfHsp40 rescue	BioA inh	Y pestis TopoI	TcdB GH inh	PrP 5UTR single
CCOc1ccc(-c2cnc3ccccc3n2)cc1	-0.5	60.1*	-0.3	0.0	11.1	2.5	?
Cc1ccc(S(=O)(=O)N/N=C/c2ccc(C(=O)O)cc2)cc1	-2.6	-17.3	1.3	8.0	-3.0	nt	nt
C=CCn1c(O)c(C=Nc2ccc(OC)cc2C)c(=O)[nH]c1=O	1.2	55.2*	4.1	-1.8	4.5	nt	0.4
C[C@@H]1CCCCO[C@@H](CN(C)C(=O)Nc2ccc(C(F)(F)F)cc2)[C@@H](C)CN([C@@H](C)CO)C(=O)c2cc(N(C)C)ccc2O1	nt	nt	nt	4.8	nt	-2.2	nt
CCCNC(=O)C[C@H]1C[C@@H]2c3cc(NC(=O)Nc4ccc(F)cc4)ccc3O[C@@H]2[C@@H](CO)O1	nt	nt	nt	-1.3	nt	0.7	nt
NC1=NC[C@@H](CC2CCCCC2)N1CCc1cc(C(F)(F)F)cc(C(F)(F)F)c1	-15.5	-13.2	-1.5	8.5	-6.7	nt	nt
CC(C)OC(=O)c1cccc(C(=O)Oc2ccc(Br)cc2)n1	-0.8	-19.4	0.0	0.7	6.8	nt	nt
O=C(C[C@H]1CC[C@@H]2[C@H](COC[C@H](O)CN2C(=O)c2ccccc2)O1)Nc1ccccc1	nt	nt	nt	1.0	nt	-0.3	nt
C[C@@H]1CN([C@H](C)CO)C(=O)c2cc(NS(=O)(=O)c3cccs3)ccc2O[C@@H](C)CCCCO[C@@H]1CN(C)C(=O)C1CCCCC1	nt	nt	nt	-6.9	nt	-3.0	nt
CN(C)C(CNC(=O)C1CCN(S(=O)(=O)c2ccccc2C(F)(F)F)CC1)Cc1ccccc1 (stereo not given)	-5.4	-6.9	-2.1	-1.1	-5.8	-1.6	nt
Cc1c(Cl)cccc1Nc1n[nH]c(=S)s1	2.1	71.1*	-1.2	nt	0.1	0.4	-17.2
CCN(CC)C(=O)c1ccc(NC(=O)c2cccc(C(F)(F)F)c2)cc1	-1.9	78.1*	-0.8	0.4	-8.5	1.4	-11.8
CCOc1ccc2nc(NC(=O)c3ccccn3)sc2c1	-5.1	63.4*	2.5	3.0	4.3	1.0	45.5
Cc1ccc(OCCC(=O)OCC(=O)c2c(N)n(CC(C)C)c(=O)n(C)c2=O)cc1	?	89.5*	2.9	0.4	6.1	2.3	1.5
COc1ccc(NC(=O)C(=O)NCC(c2ccco2)N2CCc3ccccc32)cc1 (stereo not given)	0.1	53.0*	0.0	-0.6	-3.7	nt	79.9*
CC(=O)OC1CC(OC2C(O)CC(OC3C(O)CC(OC4CCC5(C)C(CCC6C5CC(O)C5(C)C(C7=CC(=O)OC7)CCC65O)C4)OC3C)OC2C)OC(C)C1OC1OC(CO)C(O)C(O)C1O (stereo not given)	-3.1	90.4*	0.1	-0.1	3.8	2.1	89.6*
C[C@H](CO)N1C[C@H](C)[C@H](CN(C)C(=O)Cc2ccccc2)OCCCC[C@H](C)Oc2ccc(NC(=O)Nc3ccccc3)cc2C1=O	nt	nt	nt	-1.1	nt	-0.3	nt
Cc1ccc(NS(=O)(=O)c2cccc3cccnc23)cc1Cl	-1.7	-8.2	-1.5	-0.3	0.0	2.0	nt
Cc1cc(NC(=O)CSCC(=O)N2CCN(c3cccc(C(F)(F)F)c3)CC2)no1	-2.7	5.5	nt	nt	-13.1	1.1	nt
CS(=O)(=O)N1[C@H](C(=O)NC2CCC2)[C@@H](CO)[C@@H]2Cn3c(ccc(-c4ccccc4)c3=O)[C@@H]21	nt	nt	nt	-1.0	nt	-0.6	nt
Fc1ccccc1-c1nc(NCC2CC2)nc2ccsc12	-3.9	nt	nt	-1.2	5.0	2.0	nt
COCc1nnc(NS(=O)(=O)c2ccc(OC)cc2)s1	-0.4	61.7*	-0.2	-0.8	3.8	1.5	-22.3
Cc1cc(-c2ccccc2)nc2oc(C(=O)NN)c(N)c12	-1.7	72.3*	0.2	0.4	-3.0	-0.7	1.2
C[C@]12CC[C@H](O)C[C@H]1CC[C@@H]1[C@@H]2CC[C@]2(C)[C@@H](C3=CC(=O)OC3)CC[C@]12O	-2.1	77.2*	0.0	-0.7	2.4	1.9	84.1*
Nc1ncnc2c(C3OC(CO)C(O)C3O)c[nH]c12 (stereo not given)	-3.0	95.1*	-1.2	nt	-2.9	1.4	97.3*
SMILES	FadD28 FP inh	PrP 5UTR inh	PfHsp40 rescue	BioA inh	Y pestis TopoI	TcdB GH inh	PrP 5UTR single
CCC(=O)N1CC2(C1)[C@H](c1ccccc1)[C@H](CO)N2C(=O)c1cccnc1	nt	nt	nt	nt	nt	-0.8	nt
CCCC#Cc1ccc2c(c1)O[C@H](CN(C)C(=O)CC1CC1)[C@@H](C)CN([C@@H](C)CO)S2(=O)=O	nt	nt	nt	1.3	nt	-0.9	nt
CC12CC[C@H]3[C@@H](CCC4(O)C[C@H](O)CCC34/C=N/NC(=O)Cc3ccccc3)C1(O)CCC2C1=CC(=O)OC1 (stereo not given in full)	1.4	-24.0	-0.1	-1.8	24.5	-0.5	nt
O=[N+]([O-])c1nn(-c2ccc3c(c2)OCCO3)n(O)c1=Nc1ccccc1	-0.5	81.3*	-0.2	nt	-3.0	0.8	78.4*
Nc1ncnc2c1ncn2[C@@H]1O[C@H](CO)[C@@H](O)[C@H]1O	-1.2	-18.1	-3.0	-3.0	7.3	1.9	nt
C=CCCC1(CC(C)C)C(=O)NC(=S)NC1=O	-3.3	90.8*	-1.1	nt	0.3	2.1	-3.3
CC12CCC(O)CC1CCC1C2CCC2(C)C(C3=CC(=O)OC3)CCC12O (stereo not given)	-2.5	79.1*	-0.2	nt	5.6	1.1	81.9*
Cc1cccc(CSC(=N)N)c1	-1.1	52.5*	0.6	nt	-0.6	-1.0	3.2
O=[N+]([O-])c1ccc(O)c(/C=N/Nc2ccccn2)c1	-2.0	54.1*	308.4*	-0.2	6.1	-1.4	58.3*
Cc1ccc(S(=O)(=O)N2CCC(=O)CC2c2ccccc2)cc1 (stereo not given)	-1.4	56.2*	-0.9	1.2	-2.2	1.8	-39.3
CC(C)C#Cc1ccc2c(c1)O[C@H](CN(C)Cc1ccncc1)[C@H](C)CN([C@@H](C)CO)S2(=O)=O	nt	nt	nt	1.2	nt	nt	nt
COC1C(O)C(C)OC(OC2CCC3(C)C(CCC4C3C(O)CC3(C)C(C5=CC(=O)OC5)CCC43O)C2)C1O (stereo not given)	-2.6	87.4*	-1.4	nt	-1.0	-10.0	82.3*
CC(C)C[C@H]1CNC(=S)N1CC1CCCN1C[C@H](Cc1ccc(O)cc1)N1C[C@H](Cc2ccccc2)N(CC2CCCCC2)C1=S (stereo not given in full)	-1.0	66.6*	1.2	-1.1	13.8	-0.4	-3.2
C/C(CC(=O)N1CCCC1)=N\NC(=O)c1cc2ccccc2cc1O	-1.5	3.2	1.9	nt	-4.1	2.1	nt
Cc1csc(NC(=O)c2cn3ccccc3n2)n1	-0.4	75.9*	0.2	-0.7	3.7	1.0	?
COc1ccc(-c2cn(CC[C@H]3CC[C@H](N)[C@@H](CO)O3)nn2)cc1	nt	nt	nt	-0.1	nt	1.3	nt
N#CC1=C(N)Oc2c(ccc3ccccc23)C1c1ccsc1 (stereo not given)	-5.6	77.1*	-0.6	0.6	5.6	nt	87.6*
C=CCCC1(CC)C(=O)NC(=S)NC1=O	-1.1	-5.8	-0.2	nt	2.6	0.0	nt
CCC1=Nc2cc(C(=O)NCc3ccco3)ccc2Sc2ccc(C)cc21	-2.1	69.2*	1.7	-0.4	33.8	0.8	85.7*
O=C(COC(=O)c1cc2ccccc2cc1O)NC1CCCCC1	-0.1	-24.9	-1.3	-1.4	4.7	-3.0	nt
COCC(=O)N(C)C[C@H]1Oc2cc(-c3ccncc3)ccc2S(=O)(=O)N([C@@H](C)CO)C[C@@H]1C	nt	nt	nt	-3.1	nt	-1.2	nt
